Compound activity deposited in PubChem by National Center for Advancing Translational Sciences (NCATS).
In the library only some 19% were active in any assay of this set; here they are far more common.
HT1080NT lethal: qHTS for induction of synthetic lethality in tumor cells producing 2HG: qHTS for the HT-1080-NT fibrosarcoma cell line; HT-1080-NT fibrosarcoma viability, CellTiter-Glo ATP luminescence, 48 h; Potency, µM (doses to about 46.1 µM), for inactives: at the top dose activity, negative = less viability, hits mostly cytotoxic; 360,000 tested, 1.6% active;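 also: NT is the 2HG producing partner of a matched IDH1 knockdown line; potency is read from the fitted curve at half-maximal effect; 0% = DMSO-treated cells and -100% = media-only wells without cells; nearly all actives have a fitted effect of over 55% in size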
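Viability of the 2HG-overproducing fibrosarcoma line after 48 hours of compound exposure at 37 degrees C was determined by luminescence with CellTiter-Glo, and concentration-effect curves were then fitted and categorized.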
IL1B secr inh: qHTS for Inhibitors of Inflammasome Signaling: IL-1-beta AlphaLISA Primary Screen. THP-1 LPS/ATP IL-1B secretion, AlphaLISA, 16 h; stronger effect = lower value. 360,000 tested, 4.7% active. activity change, % at 57.5 µM; in the data active = activity change below about -50%; inconclusive = mostly about -30% to -49%
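THP-1 cells pretreated 1 hr with compounds (up to 57.5 uM final), then stimulated with LPS (250 ng/mL final) plus ATP (1.25 mM final); secreted IL-1B measured by AlphaLISA after 16 hr, decreased signal indicating inhibition.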
HT1080 IDH1KD tx: qHTS for induction of synthetic lethality in tumor cells producing 2HG: qHTS for the HT-1080-IDH1KD cell line; HT-1080 IDH1 knockdown viability, ATP luminescence, 48 h; Potency, µM (highest dose often 46.1 µM), for inactives: at the top dose activity, negative = toxicity, actives largely listed as cytotoxic; 360,000 tested, 2% active; AID 686971, 2013;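 also: potency is read from the fitted curve at half-maximal effect; 0% = DMSO wells and -100% = cell-free medium wells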
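In this qHTS, HT-1080 cells depleted of IDH1 are exposed for 48 h at 37 °C to compound titrations. Toxicity is scored from CellTiter-Glo luminescence, with DMSO as full viability and medium alone as none.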
uPA generation: qHTS for Inhibitors of Cell Surface uPA Generation; 330,000 tested, 0.31% active; Potency, µM (titrated, usually from 38.3 µM), inactives show top-dose activity change, negative = inhibition, usual class: inhibitors; cell surface uPA generation assay, qHTS; AID 540303, 2011; active = well fitted inhibition curve with a large enough effect; inconclusive = small, poorly fitted or top-dose-only effect; inactive = no such curve, though single readings can be large or run the other way; tested in mouse RAW 264.7 cells; also: potency is read from the fitted curve at half-maximal effect; nearly all actives have a fitted effect of over 55% in size
DT40 TDP1 CPT: qHTS for Inhibitors of human tyrosyl-DNA phosphodiesterase 1 (TDP1): qHTS in cells in presence of CPT; chicken DT40 Tdp1-/-;hTDP1 cells + 20 nM CPT, ATP luminescence, 48 h; Potency, µM (titrated, usually from 46.2 µM), inactives show top-dose activity change, negative = growth inhibition, hits mostly inhibitors; 420,000 tested, 12% active; also: potency is read from the fitted curve at half-maximal effect; nearly all actives have a fitted effect of over 55% in size
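Chicken DT40 Tdp1-/- cells complemented with human TDP1, 400 cells/well, exposed to compounds plus 20 nM camptothecin for at least 48 h at 37 C; viability read as ATP content by CellTiter-Glo luminescence.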
DT40 TDP1 no CPT: qHTS for Inhibitors of human tyrosyl-DNA phosphodiesterase 1 (TDP1): qHTS in cells in absence of CPT; DT40 Tdp1-/- hTDP1 cells, no CPT, ATP luminescence, 48 h; AID 686978, 2013; 420,000 tested, 15% active; Potency, µM (series often up to 46.2 µM), without a hit: at the highest dose activity change, negative = growth inhibition, usual class: inhibitors; also: potency is read from the fitted curve at half-maximal effect; nearly all actives have a fitted effect of over 55% in size
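Cells were dispensed at 400 per well, compounds added by pin tool, plates incubated ≥48 hr at 37 °C, then CellTiter-Glo added for 30 min at room temperature before luminescence reading. Line: DT40 Tdp1-/- complemented with hTDP1; camptothecin omitted.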
* hit, by the source's call; ? = inconclusive; . = no result given. Unless noted, calls follow the shape of the dose curve; as a rule, active = well fitted curve in the direction sought with a large enough effect; inconclusive = small, poorly fitted or top-dose-only effect, or another doubt; inactive = no such curve, though single readings can be large; an effect the other way counts as inactive or inconclusive. Unless noted, % is scaled to controls: 0 for no effect and ±100 for the full control effect.

SMILES | HT1080NT lethal | IL1B secr inh | HT1080 IDH1KD tx | uPA generation | DT40 TDP1 CPT | DT40 TDP1 no CPT
CC(=O)Nc1cc(-c2ccc(C(=O)N3CCOCC3)cc2)cn2c(-c3ccc(F)c(Cl)c3)cnc12 | ? | ? | ? | . | 23µM* | 16µM*
C=CC[C@@H](CC(=O)NCCO)C(=O)N[C@@H](COC(=O)[C@@H](CC=C)Cc1ccc(F)cc1)Cc1ccccc1 | -1% | -6 | -9% | 5% | 18µM* | ?
CC(=O)c1cc(-c2ccccc2)n(CC(=O)NC2CCCC2)c1C | 9% | -10 | 1% | . | -16% | -20%
CCCCOc1ccc(C(=O)N/C(=C/C=C/c2ccccc2)C(=O)NCCCO)cc1 | -17% | ? | -1% | 0% | 12% | 8%
CN(C)C/C=C/C(=O)Nc1cccc(-c2c[nH]c3ncnc(Oc4ccc(NC(=O)CC(=O)Nc5ccc(F)cc5)cc4F)c23)c1 | -14% | -90* | -10% | 1% | 11% | -6%
COc1ccc(/C=C2\C=Cc3ccccc32)cc1 | . | . | . | . | 4% | -28%
Cc1cc(C)c(-c2csc(NC(=O)C3=COCCO3)n2)cc1C | -3% | -12 | -12% | 1% | 23µM* | 21µM*
Cc1ccc2c(c1)N(C(=O)CCC(=O)N1CCOCC1)CC(C)O2 (configuration not stated) | -14% | 3 | 0% | 1% | -1% | -5%
CC1CN(C(=O)CNC(=O)COc2ccccc2)CC(C)O1 (configuration not stated) | 3% | 0 | 0% | -11% | -26% | 11%
O=C(/C=C/c1ccco1)Nc1ccc(Oc2ccc(Cl)cc2)cc1 | 5.8µM* | -7 | 4.1µM* | -10% | 4.1µM* | 3.3µM*
CCCOC1CCCN(Cc2nc(-c3ccc(C(=O)OC)cc3)no2)C1 (configuration not stated) | 1% | 59 | 1% | -1% | ? | ?
CCN(CC)S(=O)(=O)c1cccc(C(=O)NCC2CCCCC2)c1 | -17% | -29 | -10% | . | ? | 21µM*
C=CCNC(=O)CN1CCC(n2c(C)nc3cc(C(F)(F)F)ccc32)CC1 | -2% | -12 | -1% | -4% | -12% | 0%
COc1cc(OC)c(NS(=O)(=O)c2cc(C(=O)OC(C)C(=O)NC3CC3)c(Cl)cc2Cl)cc1Cl (configuration not stated) | 2% | -11 | 7% | -4% | 18µM* | 23µM*
CSc1cnnc2ccccc12 | 2% | 8 | -2% | -1% | -5% | -11%
Cc1ccccc1C=Nc1ccccc1C(N)=O | 16µM* | -1 | 16µM* | -6% | 5.2µM* | 4.6µM*
Cc1ccc(NC(=O)Cc2nnc(SCC(=O)NC3CCCC3)n2C)cc1C | 0% | 13 | 6% | -1% | -3% | 23%
COc1cc(CNc2nc3ccccc3s2)cc(OC)c1OC | -6% | 12 | -2% | 5% | 0% | 23µM*
OCCCNc1ncnc2c1ncn2[C@H]1CN(Cc2ccc(Cl)cc2)C[C@@H](CO)O1 | -3% | 20 | 20% | . | -29% | -9%
COc1ccc(OC)c2c1cc(C(=O)N[C@@H](C)C(=O)N[C@@H](C(=O)O)c1ccccc1)n2C | 14% | 6 | 7% | 2% | 2% | 28%
COc1ccc(NC(=O)c2oc3ccc(S(=O)(=O)N4CCCCC4)cc3c2C)cc1Cl | . | . | . | . | 9.2µM* | 13µM*
CCc1cccc(NC(=O)NC(=O)Cn2nnc(C(=O)OC)c2C(=O)OC)c1 | 11% | ? | 4% | 3% | -8% | -18%
CCOC(=O)C(C)NC(=O)C(NC(=O)C1CCC(CC)CC1)C(C)C (configuration not stated) | 1% | 6 | -1% | -1% | 15µM* | ?
CCc1ccc(OC(C)C(=O)N2CCC(c3nc4ccccc4s3)CC2)cc1 (configuration not stated) | . | . | . | . | 18µM* | 16µM*
